Screening data deposited in PubChem BioAssay by National Center for Advancing Translational Sciences (NCATS).
Hits are enriched below; roughly 7.5% of the tested compounds scored in any of these assays.
SMN2 splice enh: SMN2 splice variant enhancement | HEK293 SMN2-luciferase splicing reporter, luminescence, 30-36 h | Potency, µM (titrated, usually from 46.1 µM), without a hit: at the highest dose activity change, positive = activation, hits mostly activators | 210,000 compounds, 2.8% hits; note: % of control where 0% means no effect; nearly all actives have a fitted effect of over 55% in size
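HEK293 cells carry an SMN2 […]–luciferase reporter in which exon 7 inclusion puts luciferase in frame. Cells were plated 10-12 h before compound addition, then incubated 30-36 h at 37C. ONE-Glo luminescence was read; sodium butyrate at 4.5 mM final served as control.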
NPC1 promoter act: activates the NPC1 promoter; Huh7 NPC1 promoter luciferase reporter, 24 h; Potency, µM (series often up to 9.22 µM), without a hit: at the highest dose activation, most hits filed as activators; 320,000 compounds, 2.4% hits; note: % of control where 0% means no effect; nearly all actives have a fitted effect of over 60% in size
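Cells: Huh7 expressing luciferase under the NPC1 promoter, 1500/well. Seeded 2 h, compound added, incubated 24 h at 37 °C. Luciferase reagent, 10 min ambient, then luminescence.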
FLuc modulator: inhibits or activates purified firefly luciferase, miR-21 counter-screen; purified FLuc, Km substrates, luminescence inhibition; Potency, µM (titrated, usually from 57.5 µM), for the others: at the highest dose activity change, negative = inhibition, most hits filed as inhibitors; 360,000 compounds, 6.9% hits; AID 588342;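 note: plate controls were vehicle for no effect and reference inhibitor for full effect; nearly all actives have a fitted effect of over 55% in size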
Target sequence (P08659 whole entry, looked up): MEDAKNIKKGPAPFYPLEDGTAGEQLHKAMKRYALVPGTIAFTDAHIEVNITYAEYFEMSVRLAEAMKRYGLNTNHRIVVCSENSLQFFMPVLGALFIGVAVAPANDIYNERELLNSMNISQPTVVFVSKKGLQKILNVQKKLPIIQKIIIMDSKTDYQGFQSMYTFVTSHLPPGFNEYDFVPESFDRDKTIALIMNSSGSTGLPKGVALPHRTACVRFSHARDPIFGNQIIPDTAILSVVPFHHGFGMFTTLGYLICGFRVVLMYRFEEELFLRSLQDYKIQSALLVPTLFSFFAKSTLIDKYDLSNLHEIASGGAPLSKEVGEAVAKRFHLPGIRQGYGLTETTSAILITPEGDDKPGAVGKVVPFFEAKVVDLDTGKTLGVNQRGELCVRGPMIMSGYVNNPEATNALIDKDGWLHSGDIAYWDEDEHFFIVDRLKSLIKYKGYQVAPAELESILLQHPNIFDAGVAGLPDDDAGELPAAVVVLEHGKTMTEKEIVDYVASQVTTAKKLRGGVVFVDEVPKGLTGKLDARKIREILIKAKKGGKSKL
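Biochemical qHTS of compounds, final roughly 60 µM downward over six points, against 10 nM purified firefly luciferase using Km concentrations of substrates (10 uM D-luciferin, 10 uM ATP) in Tris acetate pH 7.5 buffer; luminescence output.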
ELG1 genotox: genotoxicity induction in ELG1-luciferase HEK293T cells; AID 504466; HEK293T ELG1-luciferase reporter, luminescence, 16 h; 330,000 compounds, 1.3% hits; Potency, µM (highest dose often 46 µM), for the others: at the highest dose activity change, positive = activation, usual class: activators; note: % of control where 0% means no effect; nearly all actives have a fitted effect of over 60% in size
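Reporter readout depends on ELG1 protein level, which increases with genetic stress. After 16 hr compound exposure at 37 °C, luciferase activity was quantified using ONE-Glo.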
Rab9 promoter act: activates the Rab9 promoter | Potency, µM (highest dose often 9.22 µM), without a hit: at the highest dose activation, negative = inhibition, usual class: activators | 320,000 compounds, 2.8% hits | Huh7 Rab9 promoter-luciferase reporter, luminescence, 24 h; note: % of control where 0% means no effect; nearly all actives have a fitted effect of over 60% in size
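Promoter activation is measured as luciferase luminescence in Huh7 cells stably transfected with a Rab9 promoter–luciferase construct, following 24 h compound exposure at 37 °C and 10 min reagent incubation at ambient temperature.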
Luc counter: counter-screen: inhibitors of Kinase-Glo firefly luciferase | Kinase-Glo luciferase, ATP luminescence, 8 min | Potency, µM (titrated, usually from 38.3 µM), inactives show top-dose activity change, negative = inhibition, most hits filed as inhibitors | 200,000 compounds, 0.28% hits | AID 1379; note: % is set by controls: 0 for no effect and ±100 for the full control effect; nearly all actives have a fitted effect of over 60% in size
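Compound is pinned into ATP-containing buffer (10 uM ATP, imidazole pH 7.2, 7 mM MgCl2). Kinase-Glo luciferase reagent is then added. Light output is recorded following an 8-min room-temperature incubation.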
The depositor's hits bear a star; [ ] = dose if it differs, or a comment. Calls come from the whole dose curve; as a rule, active = well fitted curve in the direction sought with a large enough effect; inconclusive = small, poorly fitted or top-dose-only effect, or another doubt; inactive = no such curve, though single readings can be large; an effect the other way counts as inactive or inconclusive. Potency is the fitted concentration of half-maximal effect.

How did O=C(COc1ccccc1Cl)OCc1cc(=O)n2nc(C3CC3)sc2n1 do in these assays?
FLuc modulator: 2.2%

Results for COc1cccc(/C=C/C(=O)OCC(=O)Nc2ccc(Cl)c(S(=O)(=O)N(C)C)c2)c1 ?
SMN2 splice enh: -1.4%; NPC1 promoter act: -0.5%; FLuc modulator: 10.7µM*; ELG1 genotox: 0.3%; Rab9 promoter act: -5.4%; Luc counter: 0.1%

Results for O=C1c2ccccc2NC(c2ccc(-c3ccc(Br)cc3)o2)N1O (stereo not given) ?
SMN2 splice enh: -56.9%; NPC1 promoter act: -6.1%; FLuc modulator: 2.4%; ELG1 genotox: -5.6%; Rab9 promoter act: -4.1%; Luc counter: 7.3%

What do the screens show for `Cc1cccc(C2NC(=O)c3c(sc4c3CCN(C)C4)N2)c1O` (stereo not given)?
SMN2 splice enh: 15.8µM*; FLuc modulator: 23.9µM*

Results for Cc1ccc2nc(-c3ccc(SCC(=O)Nc4nnc(C)s4)nc3)[nH]c2c1 ?
SMN2 splice enh: 14.1µM*; NPC1 promoter act: 2.51µM*; FLuc modulator: 0.601µM*; ELG1 genotox: inconclusive; Rab9 promoter act: 2.82µM*; Luc counter: -17.8%

How did COc1cc(/C=C2/SC(=O)NC2=O)ccc1OCc1ccccc1 do in these assays?
NPC1 promoter act: 1.9%; FLuc modulator: inconclusive; ELG1 genotox: 10.0%; Rab9 promoter act: 10.5%

Results for CCOC(=O)c1c(C)[nH]c(C)c1C(=O)COC(=O)c1ccc(Cl)nc1 ?
ELG1 genotox: 0.5%

How did O=C1C2C3C=CC(C3)C2C(=O)N1c1ccncc1 (stereo not given) do in these assays?
SMN2 splice enh: -6.9%; NPC1 promoter act: 2.8%; FLuc modulator: 2.5%; ELG1 genotox: 0.3%; Rab9 promoter act: -2.4%; Luc counter: -2.9%

What do the screens show for `CCc1ccc2nc(NC(=O)c3ccc(N4C(=O)CCC4=O)cc3)sc2c1`?
NPC1 promoter act: 22.7%; FLuc modulator: 8.49µM*; ELG1 genotox: 8.0%; Rab9 promoter act: 23.6%

What do the screens show for `Cc1csc2nc(-c3cccc(NC(=O)c4ccccc4F)c3)cn12`?
FLuc modulator: 6.75µM*

Results for CCCCn1c(N)c(N(CCOC)C(=O)CCCc2cccs2)c(=O)[nH]c1=O ?
NPC1 promoter act: 2.0%; FLuc modulator: -1.2%; ELG1 genotox: 6.4%; Rab9 promoter act: -8.1%

How did CCOC(=O)c1sc(-c2ccc(OC)cc2)cc1N do in these assays?
NPC1 promoter act: 2.24µM*; FLuc modulator: inconclusive; ELG1 genotox: inconclusive; Rab9 promoter act: 1.26µM*; Luc counter: -6.8%

What do the screens show for `Cc1ccc(-c2csc(NC(=O)c3ccc(F)cc3)c2C(=O)O)cc1`?
NPC1 promoter act: inconclusive; FLuc modulator: 12µM*; ELG1 genotox: -6.5%; Rab9 promoter act: 3.98µM*

Results for Cc1ccc2nc(/C(C#N)=C/c3ccc(-c4ccccc4C(=O)O)o3)[nH]c2c1 ?
NPC1 promoter act: -2.7%; FLuc modulator: 4.26µM*; ELG1 genotox: -0.5%; Rab9 promoter act: 0.0%

How did CC(/C=N/NC(=O)Cc1cccs1)=C\c1ccccc1 do in these assays?
NPC1 promoter act: inconclusive; FLuc modulator: 2.69µM*; ELG1 genotox: inconclusive; Rab9 promoter act: 3.55µM*; Luc counter: -1.6%

How did COc1cccc(NC(=O)c2ccc3c(c2)CCN3S(C)(=O)=O)c1 do in these assays?
SMN2 splice enh: 29.8%; NPC1 promoter act: 27.3%; FLuc modulator: 16.9µM*; ELG1 genotox: 4.6%; Rab9 promoter act: inconclusive

Results for CCOC(=O)N1CCN(CC(=O)Nc2nc3ccccc3s2)CC1 ?
NPC1 promoter act: -5.4%; FLuc modulator: 0.1%; ELG1 genotox: -3.6%; Rab9 promoter act: -0.2%

What do the screens show for `CC(=O)Oc1ccc(-c2csc(Nc3cccc(C)n3)n2)cc1`?
NPC1 promoter act: 2.24µM*; FLuc modulator: 3.38µM*; ELG1 genotox: 13µM*; Rab9 promoter act: inconclusive

What do the screens show for `O=C(Nc1cccnc1)c1cc(-c2ccc(Cl)cc2)on1`?
SMN2 splice enh: 18.0%; NPC1 promoter act: -2.1%; FLuc modulator: 1.51µM*; ELG1 genotox: 8.9%; Rab9 promoter act: 2.2%; Luc counter: 0.9%

How did O=c1c2c3c(sc2ncn1/N=C/c1cccnc1)CCCC3 do in these assays?
SMN2 splice enh: 7.8%; NPC1 promoter act: -0.7%; FLuc modulator: 15.1µM*; ELG1 genotox: 10.4%; Rab9 promoter act: 21.8%; Luc counter: -1.9%

What do the screens show for `O=C(O)c1ccc(N=Nc2c(O)[nH]c3ccc(Br)cc23)cc1`?
NPC1 promoter act: 1.26µM*; FLuc modulator: 10.7µM*; ELG1 genotox: 18.3µM*; Rab9 promoter act: inconclusive

What do the screens show for `Cc1nc(-c2ccc(NC(=O)C3CCCCC3)cc2)cs1`?
SMN2 splice enh: 25.1µM*; NPC1 promoter act: 3.16µM*; FLuc modulator: 2.13µM*; ELG1 genotox: 2.31µM*; Rab9 promoter act: 2.82µM*; Luc counter: 10.1%

What do the screens show for `CC1(C)CC(=O)C2=C(C1)Nc1ccccc1N=C2`?
SMN2 splice enh: inconclusive; NPC1 promoter act: -1.1%; FLuc modulator: 6.75µM*; ELG1 genotox: 10.6%; Rab9 promoter act: -2.7%; Luc counter: -17.8%

How did O=C(COC(=O)C(O)c1ccccc1)c1ccc2c(c1)OCCO2 (stereo not given) do in these assays?
SMN2 splice enh: -8.3%; NPC1 promoter act: -5.1%; FLuc modulator: 1.51µM*; ELG1 genotox: 4.1%; Rab9 promoter act: -1.5%; Luc counter: -4.2%

How did Cc1nonc1C(=O)N/N=C/c1ccc(O)c(O)c1 do in these assays?
SMN2 splice enh: -10.7%; NPC1 promoter act: -9.1%; FLuc modulator: inconclusive; ELG1 genotox: 3.1%; Rab9 promoter act: -14.3%; Luc counter: 6.31µM*

Results for CCOC(=O)Cn1ccc(NC(=O)c2ccc3c(c2)OCO3)n1 ?
NPC1 promoter act: 0.8%; FLuc modulator: inconclusive; ELG1 genotox: -1.0%[9.26 µM]; Rab9 promoter act: -1.9%

Results for COc1ccc(CNc2nc3ccccc3n2C)c(OC)c1 ?
NPC1 promoter act: 3.16µM*; FLuc modulator: 12µM*; ELG1 genotox: inconclusive; Rab9 promoter act: 2.51µM*; Luc counter: -15.5%

Results for CC(OC(=O)c1ccc(NC(=O)CC#N)cc1)C(=O)NC(c1ccccc1)c1ccccc1 (stereo not given) ?
ELG1 genotox: 1.3%

Results for CC(C)c1ccc(Nc2nc(CC(=O)O)cs2)cc1 ?
NPC1 promoter act: 1.26µM*; FLuc modulator: 2.13µM*; ELG1 genotox: inconclusive; Rab9 promoter act: 1.41µM*; Luc counter: -4.0%

How did CCCCc1ccc(NC(=S)Nc2cccnc2)cc1 do in these assays?
SMN2 splice enh: -15.3%; NPC1 promoter act: -0.2%; FLuc modulator: 0.6%; ELG1 genotox: -0.5%; Rab9 promoter act: -0.1%; Luc counter: 3.4%
